Active and inactive are the calls of the source.
How the values were obtained:
[1] = tested on: XIP peptide (Xip251-270) binding; test: small-molecule binders of XIP peptide, primary screen, biochemical, small-molecule microarray, fluorescence 635/667 nm, 0.1 µg/mL protein (AID 1182); conditions: fluorescent protein binding, 635 nm, higher = more signal, called active from +8 up or from −8 down
XIP peptide (Xip251-270) = test: small-molecule binders of XIP peptide, primary screen, biochemical, small-molecule microarray, fluorescence 635/667 nm, 0.5 µg/mL protein (AID 1183); conditions: small-molecule microarray binding, fluorescence 635 nm; higher = more signal
[2] = Plasmodium falciparum growth inhibition, primary screen, strain 3D7, DAPI fluorescence, 100 nL (AID 1184);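 also: parasites grown inside human red blood cells in medium with human serum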; conditions: P. falciparum 3D7 growth, 3 d, higher = more signal
[3] = molecular target: Homeobox protein Hox-A13 (Mus musculus) (UniProt Q62424); test: inhibitors of HoxA13-DNA binding, primary screen, biochemical, fluorescence polarization, labeled oligonucleotide (AID 1185); conditions: 15 min, higher = more signal, called active from +8 up or from −8 down
Sequence of Homeobox protein Hox-A13 (Mus musculus) (Q62424 whole entry, looked up): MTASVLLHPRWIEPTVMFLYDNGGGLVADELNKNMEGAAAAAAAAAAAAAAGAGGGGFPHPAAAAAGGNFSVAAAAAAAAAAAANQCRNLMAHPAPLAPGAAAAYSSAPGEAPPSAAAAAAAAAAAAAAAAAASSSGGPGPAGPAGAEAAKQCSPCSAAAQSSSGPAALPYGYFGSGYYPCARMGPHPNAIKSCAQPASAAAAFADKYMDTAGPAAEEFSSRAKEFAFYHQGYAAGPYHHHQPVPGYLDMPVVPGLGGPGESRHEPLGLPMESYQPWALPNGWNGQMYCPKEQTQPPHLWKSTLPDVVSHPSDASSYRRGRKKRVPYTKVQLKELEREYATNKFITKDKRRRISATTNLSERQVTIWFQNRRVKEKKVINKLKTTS

| Compound | composite z-score [1] | composite z-score (XIP peptide (Xip251-270)) | z-score [2] | z-score [3] |
| --- | --- | --- | --- | --- |
| C[C@H]1CC[C@@H](C(=O)O)N[C@@H]1c1cccc(N2CCCC2=O)c1 | 0.641 (inactive) | -0.397 | 0.752 | -0.0351 (inactive) |
| COc1ccc(COC(=O)NN=C2C[C@@H](O)[C@@H](O)[C@@H]3[C@@H]4C(=O)N(Cc5ccc6c(c5)OCO6)C(=O)[C@@H]4CC[C@H]23)cc1 | 0.369 (inactive) | 0.174 | -0.427 | -0.118 (inactive) |
| CO[C@@H]1[C@H](O)CO[C@H]1C=Cc1ccccc1 | -0.553 (inactive) | 0.836 | -0.703 | -3.28 (inactive) |
| O=C1CCCC=C1C(O)c1ccc([N+](=O)[O-])cc1 (stereo unspecified) | -0.542 (inactive) | 0.852 | 0.938 | 0.164 (inactive) |
| C=C(C)C(=O)OC[C@H]1CN2[C@@H](CC[C@@H](C)[C@@H]2c2ccc(Br)cc2)C(=O)O1 | 0.414 (inactive) | -0.102 | 1.05 | -2.2 (inactive) |
| COC(=O)CC=C[C@@H](C)[C@@H](C=NOC(C)CN1CCCCc2nc(C)c(C)cc21)NS(=O)(=O)c1ccc(C)cc1 (stereo partly specified) | -0.598 (inactive) | -0.0903 | 0.453 | -0.327 (inactive) |
| CC(CCN1CCc2nc(-c3ccccc3)c(-c3ccccc3)cc2C1)=NO[C@H](C)c1cn([C@H](CO)Cc2ccccc2)nn1 | 0.899 (inactive) | 0.529 | -0.618 | -5.22 (inactive) |
| C#CCCCON=C1C[C@@H](O)[C@@H](O)[C@@H]2[C@@H]3C(=O)N([C@@H](C)c4ccccc4)C(=O)[C@@H]3CC[C@@H]12 | -0.406 (inactive) | -0.125 | -0.913 | -2.28 (inactive) |
| COc1ccc(O[C@H]2C=C[C@@H](c3ccccc3)O[C@@H]2COC(=O)CCC(C)=NOC[C@@H](O)COCc2ccco2)cc1 | -0.0073 (inactive) | -0.448 | 0.048 | -5.52 (inactive) |
| C[C@H]1C=CCC(=O)OC[C@H](C)C(=O)N2CCC[C@H]2C(=O)OC1 | 0.23 (inactive) | 0.476 | 0.878 | -0.266 (inactive) |
| CO[C@@H]1COC(=O)[C@@H]2CCCN2C(=O)[C@@H](C)COC(=O)CCC[C@H]1C | -0.0308 (inactive) | 0.143 | 0.193 | 0.694 (inactive) |
| CC(C)CN1CCc2nc(-c3ccccc3)c3c(c2C1)CO[C@@H](C)C3 | 0.973 (inactive) | 0.687 | -0.927 | -4.73 (inactive) |
| C[C@@H](c1ccccc1)N1C(=O)[C@H]2[C@H]3[C@H](O)[C@H](O)CC(=NOC[C@@H](O)COCc4ccco4)[C@H]3CC[C@H]2C1=O | 0.15 (inactive) | 0.316 | -2.06 | -3.21 (inactive) |
| CCN1C(=O)[C@H]2[C@H]3[C@H](O)[C@H](O)CC(=NOC[C@@H](O)COCc4ccco4)[C@H]3CC[C@H]2C1=O | 0.386 (inactive) | 0.505 | -0.0786 | 0.366 (inactive) |
| COC(=O)CC=C1c2ccccc2[C@H](OC)[C@H]1C | -1.14 (inactive) | -0.302 | 0.406 | 0.281 (inactive) |
| CSCC[C@@H]1NC(=O)CC=C[C@@H](C)COC(=O)[C@H](C)COC1=O | 0.439 (inactive) | 0.8 | 0.461 | 0.0971 (inactive) |
| CCCNC(=O)OC[C@H]1O[C@H](CCON=C[C@@H](C)[C@H](OCc2ccccc2)C(C)C)C=C[C@@H]1Oc1ccc(OC)cc1 | 0.196 (inactive) | -0.267 | -0.591 | -3.32 (inactive) |
| CON=C[C@@H](OC)[C@H](C)C=CCC(=O)OC | -1.44 (inactive) | -0.499 | -0.166 | -0.326 (inactive) |
| COc1ccc(-c2cnnc(CCCn3ccnc3-c3ccccc3)n2)cc1 | 0.0584 (inactive) | 0.492 | -0.964 | -3.52 (inactive) |
| CC(CCN1CCCc2nc(C)c(C)cc21)=NO[C@H](C)c1cn([C@H](CO)Cc2ccccc2)nn1 | -0.0325 (inactive) | 0.532 | -2.52 | -7.43 (inactive) |
| CCCCOC(OCCCC)C(O)CSc1ccc2ccccc2c1 (stereo unspecified) | 0.115 (inactive) | 0.198 | 0.609 | -3.85 (inactive) |
| C=CC[C@@H]1C=C[C@H](ON=CC[C@@H]2C=C[C@H](OC(C)=O)[C@@H](COC(C)=O)O2)[C@@H](CO)O1 | 0.571 (inactive) | 0.749 | 0.422 | -0.273 (inactive) |
| CC(CCC(=O)OC[C@H]1O[C@H](C#Cc2ccccc2)C=C[C@@H]1Oc1ccc(C)cc1)=NOC(C)CN1CCCc2nc(C)c(C)cc21 (stereo partly specified) | 0.687 (inactive) | 0.529 | -1.9 | -3.93 (inactive) |
| COC(=O)CC=C[C@@H](C)[C@@H](C=NOC(C)CN1CCCCc2nc(C)c(C)cc21)OC (stereo partly specified) | 0.771 (inactive) | 0.444 | 1 | -4.37 (inactive) |
